Sm TGR block: blocks Schistosoma mansoni thioredoxin glutathione reductase | hit rate 3% among 360,000 | purified TGR, DTNB reduction, TNB absorbance 405 nm | Q962Y6 | Potency, µM (doses to about 114 µM), usual class: inhibitors; note: nearly all actives have a fitted effect of over 60% in size
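Kinetic colorimetric format: TGR-catalysed, NADPH-driven DTNB reduction monitored via TNB absorbance. Enzyme dispensed at 20 nM; compound exposure 15 min at room temperature before reaction start.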
Pf growth 96h: inhibits malaria parasite growth, 96 h. P. falciparum luciferase reporter growth, 96 h. Potency, µM (highest dose often 28.7 µM), hits mostly inhibitors. hit rate 6.9% among 320,000. AID 504834
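Compounds incubated with erythrocytes infected by luciferase-expressing P. falciparum (2% hematocrit, 0.05% parasitemia final) for 96 hours, 37 C in 5% CO2. Growth inhibition scored as decreased luciferase luminescence.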
Giardia FBPA inh: Giardia lamblia aldolase inhibition. purified Giardia FBPA. hit rate 0.71% among 290,000. AID 2451. Potency, µM (top dose mostly 59.6 µM), usual class: inhibitors. A8B2U2; note: nearly all actives have a fitted effect of over 55% in size
Target sequence (A8B2U2 whole entry, looked up): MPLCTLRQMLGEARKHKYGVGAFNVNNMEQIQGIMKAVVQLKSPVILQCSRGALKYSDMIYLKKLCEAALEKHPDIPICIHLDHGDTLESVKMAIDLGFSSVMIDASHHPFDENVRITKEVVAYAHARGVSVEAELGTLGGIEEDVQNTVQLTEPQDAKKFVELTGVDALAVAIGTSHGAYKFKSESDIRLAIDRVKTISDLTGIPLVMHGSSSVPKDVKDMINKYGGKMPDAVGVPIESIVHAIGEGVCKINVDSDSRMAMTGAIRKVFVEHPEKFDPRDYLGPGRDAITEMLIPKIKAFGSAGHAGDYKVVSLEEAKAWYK
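Giardia FBPA (40 nM reagent) was preincubated 10 min at RT with compound (up to 57.5 uM final), then substrate plus GAPDH/TPI/NAD/arsenate coupling system with diaphorase/resazurin was added; resorufin fluorescence (525/598 nm) was read after 20 min.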
HCMV antiviral: inhibitors of human cytomegalovirus. HFF cells, HCMV-luciferase reporter, 72 h; active compounds read low. hit rate 4.5% among 410,000. AID 1259415. activity change, negative = inhibition, % at 57.5 µM; in the data active = activity change below about -60%; inconclusive = no clear call, values can overlap the other calls; inactive = above about -39%
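After 16 h attachment at 37C, HFF cells received test compound and HCMV-luciferase (1 PFU/cell); reporter luminescence read 72 h later, data normalized against buffer-only and known inhibitor Salinomycin.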
Pf growth 48h: P. falciparum growth inhibition at 48 hours (one generation) | Potency, µM (series often up to 28.7 µM), hits mostly inhibitors | hit rate 5.9% among 310,000 | P. falciparum luciferase growth in erythrocytes, 48 h
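Luciferase-expressing P. falciparum in infected erythrocytes (2% hematocrit, 0.1% parasitemia final) in RPMI 1640/0.5% Albumax were exposed to compound for 48 hours at 37 C, 5% CO2; growth read as luminescence.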
Of the large screens only hits and unclear results are named; the others gave an inactive call. A selection: hits, their analogues and other compounds. The true share with any hit is near 14%. Unless noted, calls come from the whole dose curve; as a rule, active = well fitted curve in the direction sought with a large enough effect; inconclusive = small, poorly fitted or top-dose-only effect, or another doubt; inactive = no such curve, though single readings can be large; an effect the other way counts as inactive or inconclusive.

N#Cc1c2c(c(=S)n(-c3ccccc3)c1N)CCCC2	Sm TGR block 40µM, Giardia FBPA inh inconclusive
CNC1CCc2cc(OC)c(OC)c(OC)c2-c2ccc(OC)c(=O)cc21 (centres undefined)	none (no result: Sm TGR block, Giardia FBPA inh, HCMV antiviral)
CCOc1ccc(-c2ccc(C3=CC(=O)C[C@H](c4ccc(F)cc4)C3)cc2)cc1	none (no result: Sm TGR block, Pf growth 96h, Giardia FBPA inh, Pf growth 48h)
O=C1C2CC=CCC2C(=O)N1c1cccc(OS(=O)(=O)c2ccc3ccccc3c2)c1 (centres undefined)	Pf growth 96h 3.29µM (no result: Pf growth 48h)
COc1cc(C(=O)N/N=C/c2ccc3c(c2)c2ccccc2n3C)ccc1O	Pf growth 96h 9.28µM, Pf growth 48h 4.65µM
CCOc1ccc2c(c1)nc(SCC(=O)c1ccc(Br)s1)n2C	Sm TGR block 35µM, Pf growth 96h inconclusive, Pf growth 48h inconclusive
CCSc1nnc(NC(=O)c2ccccn2)s1	Giardia FBPA inh inconclusive, Pf growth 48h 2.94µM
CCCNC(=O)c1c(NC(=O)c2ccccc2F)sc2c1CCCCC2	none (no result: Pf growth 96h, Giardia FBPA inh, Pf growth 48h)
COc1ccc(NC(=O)C2CCCN2C(=O)Nc2ccccc2)cc1OC (centres undefined)	Pf growth 96h inconclusive
O=C(Nc1c(O)c2ccccc2oc1=O)c1ccccc1Cl	none (no result: Pf growth 96h, Giardia FBPA inh, Pf growth 48h)
CC(C)Nc1nnc(SCC(=O)c2c(N)n(Cc3ccccc3)c(=O)n(C)c2=O)s1	Pf growth 96h 9.3µM, Pf growth 48h inconclusive
Cc1cccc(Cl)c1NC(=O)C(Nc1ccccc1)c1ccccc1F (centres undefined)	none (no result: Sm TGR block, Pf growth 96h, Giardia FBPA inh, Pf growth 48h)
COc1ccc(C(=O)C(C)OC(=O)CCN2C(=O)C3CC=CCC3C2=O)cc1 (centres undefined)	Pf growth 96h inconclusive, HCMV antiviral inconclusive (no result: Giardia FBPA inh)
Cc1ccc2cc(/C=N/NC(=O)[C@H]3C[C@@H]3c3ccccc3)c(Cl)nc2c1	Pf growth 96h 2.1µM, Pf growth 48h 2.9µM
Cc1cccc(Nc2ccccc2C(=O)OCC(=O)NCc2ccco2)c1C	Pf growth 96h 12µM, Pf growth 48h inconclusive
CN1/C(=C\C=N\NC(=O)c2cccnc2)C(C)(C)c2ccccc21	Pf growth 96h inconclusive, Pf growth 48h 0.59µM
COC(=O)C1=C(C)NC(C)=C(C(=O)OC(C)(C)CN(C)CCC(c2ccccc2)c2ccccc2)C1c1cccc([N+](=O)[O-])c1 (centres undefined)	Pf growth 96h 3µM, Pf growth 48h 1.5µM (no result: Sm TGR block, Giardia FBPA inh, HCMV antiviral)
Cc1cc(NC(=O)CSc2ccc(-c3nc4cc(C)c(C)cc4[nH]3)cn2)no1	Pf growth 48h 3.29µM (no result: HCMV antiviral)
C=CCN(Cc1ccco1)S(=O)(=O)c1ccc(Cl)cc1	none
CCCCNC(=O)C1CCN(S(=O)(=O)c2ccc3c(c2)CC(C)N3C(=O)C2CC2)CC1 (centres undefined)	Pf growth 96h inconclusive, Pf growth 48h inconclusive
COCCn1c(=O)c(-c2cccs2)nc2cnc(Nc3ccccc3)nc21	none (no result: Sm TGR block, Pf growth 96h, HCMV antiviral, Pf growth 48h)
CCOC(=O)COc1ccc(F)cc1C(=O)c1ccn2nc(-c3ccc(Cl)cc3)cc2n1	none (no result: Pf growth 96h, Giardia FBPA inh, Pf growth 48h)
COc1cc(C(=O)Oc2c(CN3CCOCC3)cc(Cl)c3cccnc23)cc(OC)c1OC	Pf growth 96h inconclusive, Giardia FBPA inh inconclusive (no result: HCMV antiviral, Pf growth 48h)
CCCC(=O)Nc1nc(C)c(-c2csc(Nc3ccc(Cl)cc3)n2)s1	Pf growth 96h inconclusive, Pf growth 48h 0.83µM
COc1ccc(-c2cc(C(=O)Oc3ccc(Cl)cc3)c3ccccc3n2)cc1	none (no result: Pf growth 96h, Giardia FBPA inh, Pf growth 48h)

Screens deposited in PubChem by National Center for Advancing Translational Sciences (NCATS).
